Mito fusion act – blocks mitochondrial division or promotes mitochondrial fusion; Potency, µM (series often up to 46.1 µM), for inactives: at the highest dose growth rescue (activation), actives largely listed as activators; AID 485298; S. cerevisiae fusion-defective mutant growth rescue, CellTiterGlo 48 h; 0.23% of 320,000 active; also: % of control where 0% means no effect; nearly all actives have a fitted effect of over 45% in size
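Read-out: ATP-based luminescence (CellTiterGlo, 10 min ambient) reporting growth of fusion-defective ts yeast after 48 hours at 37C on glycerol/ethanol YPEG medium in the presence of compound.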
aSyn rescue – inhibitors of alpha-synuclein toxicity in yeast; 0.14% of 370,000 active; Yeast expressing alpha-synuclein, growth rescue, BacTiter-Glo, 24 h; Potency, µM (titrated, usually from 46.1 µM), for inactives: at the highest dose growth rescue (activation), actives largely listed as activators; AID 652106; also: % of control where 0% means no effect; nearly all actives have a fitted effect of over 65% in size
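Readout is rescue of growth in alpha-synuclein-expressing yeast, so inhibitors of toxicity appear as activators. Growth after 24 hr at 30 deg C in galactose medium is quantified by luminescence.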
FUS yeast rescue – FUS proteinopathy suppression in yeast; S. cerevisiae FUS-expressing, growth rescue, OD600, 24 h; Potency, µM (top dose mostly 76.6 µM), most hits filed as activators; 0.24% of 390,000 active;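 also: plate controls were DMSO vehicle for no effect and reference control for full effect; nearly all actives have a fitted effect of over 55% in size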
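FUS-expressing yeast, raffinose-pregrown, induced in 2% galactose minimal medium at OD 0.005; compounds in a dilution series, 24hr at 30C. Growth restoration read as absorbance at 600 nm. CP55940 positive control, DMSO negative.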
Abeta rescue – compounds reversing amyloid beta toxicity in yeast. yeast expressing A-beta42, growth rescue, OD600, 48 h; response scale: 0% DMSO, 100% iron-clioquinol control. Potency, µM (highest dose often 46.1 µM), hits mostly activators. 0.063% of 410,000 active; also: nearly all actives have a fitted effect of over 55% in size
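Yeast A-beta toxicity model in growth medium with pinned compounds, 48 h at 30 C; growth read as absorbance at 600 nm. Normalized to FeCl3/clioquinol equimolar mix (positive) and DMSO (negative).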
TDP43 rescue – TDP-43 toxicity inhibition in yeast. TDP-43 expressing yeast growth rescue, BacTiter-Glo, 24 h. Potency, µM (doses to about 46.1 µM), inactives show at the highest dose growth rescue (activation), actives largely listed as activators. 1.8% of 410,000 active. AID 652104; also: % of control where 0% means no effect; nearly all actives have a fitted effect of over 50% in size
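Luminescence from BacTiter-Glo reports growth of TDP-43-expressing yeast after 24 hr at 30 deg C with compound. Cells were raffinose-pregrown to mid-log, then seeded in galactose medium at OD600=0.02.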
Active calls of the source: *; i = inactive; ? = inconclusive; nt = no result shown; [ ] = dose if it differs, or a comment. A selection: hits, their analogues and other compounds. The true share with any hit is near 2.2%. Calls follow the shape of the dose curve; as a rule, active = well fitted curve in the direction sought with a large enough effect; inconclusive = small, poorly fitted or top-dose-only effect, or another doubt; inactive = no such curve, though single readings can be large; an effect the other way counts as inactive or inconclusive. Potency is read from the fitted curve at half-maximal effect.

SMILES | Mito fusion act | aSyn rescue | FUS yeast rescue | Abeta rescue | TDP43 rescue
O=S(=O)(NCc1c(Cl)cccc1Oc1ccccc1)c1ccc(F)cc1 | 26.1% | 5.5% | i | i | 17.8µM*
COC(=O)c1ccc2[nH]c(C3(O)CCCCC3)c(C)c2c1 | nt | -12.0% | i | i | 17.8µM*
Fc1ccc2[nH]c3c(c2c1)CN(C(=S)NCc1ccccc1)CC3 | ? | -27.7% | i | ? | 15.8µM*
COc1ccc(C(=O)N2CCN(c3ccccc3OC)CC2)cc1 | -10.3% | 10.4% | i | i | ?
COc1cccc(CNC(=O)c2ccc3c(c2)sc2nc(-c4ccccc4)cn23)c1OC | nt | nt | i | i | 7.6%
CCCc1ccc(C2Sc3ccccc3NC3=C2C(=O)c2ccccc23)cc1 (stereo not given) | nt | nt | i | i | 9.6%
CCOc1ccc2c3c(c(=O)oc2c1OCC)CCCC3 | 0.5% | -2.3% | i | i | 22.4µM*
COc1ccc(Nc2nc(-c3cccs3)cs2)c(OC)c1 | 2.8% | nt | i | i | 12.6µM*
Brc1ccc(CSc2ncnc3nc[nH]c23)cc1 | 12.6µM* | -11.7% | i | i | ?
O=C(NCCCN1CCN(c2ccccc2)CC1)c1ccc2nc(CCc3ccccc3)oc2c1 | nt | nt | i | i | 20.2%
COc1ccc(NC(=O)c2cc(-c3cc(F)ccc3OC)n[nH]2)c(OC)c1 | nt | -17.3% | i | i | 20µM*
O=C(NCC1COCCO1)C1CCN(S(=O)(=O)c2cccs2)CC1 (stereo not given) | nt | nt | i | nt | nt
CC(C)c1ccc(Nc2ncnc3c2nc2n3CCCC2)cc1 | nt | nt | i | i | 14.1µM*
COc1ccc(NC(=O)c2noc(C(C)C)c2[N+](=O)[O-])cc1 | -0.4% | 0.4% | i | i | 5.1%[0.397 µM]
Brc1cccc(Cn2ccc3ccc(-c4ccc5ccn(Cc6cccc(Br)c6)c5c4)cc32)c1 | nt | nt | i | nt | nt
CC1CCCN(CCCNC(=O)c2ccc3c(c2)N(Cc2cccc(Cl)c2)C(=O)c2ccccc2S3(=O)=O)C1 (stereo not given) | nt | nt | i | i | -3.3%
CCN(CC)c1ccc(/C=C/C2=C3C=CC=CC3NC=C2)cc1 (stereo not given) | nt | -1.6% | nt | nt | nt
C=CCn1cnc2c(nnn2-c2cc(C)cc(C)c2)c1=O | -1.0% | 2.1% | i | i | 11.2µM*
CCn1nc(C)c(/C=N/NC(=O)c2ccc3c(c2)c(C)c(C)n3Cc2ccccc2)c1C | 4.4% | 2.3% | 11.2µM* | i | 4.9%
C[C@@H]1CN([C@H](C)CO)C(=O)c2c(c3ccccc3n2C)-c2ccccc2CO[C@@H]1CN(C)C(=O)Nc1ccccc1C(F)(F)F | nt | -4.8% | i | i | 20µM*
CCc1ccc(NC(=O)c2ccc(F)c(S(=O)(=O)NCCc3ccc(OC)c(OC)c3)c2)cc1 | nt | nt | ? | i | -7.6%
Nc1c(C(=O)c2ccc(Br)s2)oc2ccccc12 | ? | 0.4% | i | i | 12.6µM*
Cc1nn(CC(=O)c2ccc(Cl)s2)c(C)c1[N+](=O)[O-] | 13.3% | 18.7% | 17.8µM* | i | 28.5%
O=C(COC(=O)c1ccccc1OCCOc1ccccc1)Nc1ccccc1Br | nt | 5.7% | nt | nt | nt
CC(CCl)n1c(=O)c2ccccc2n1C(=O)c1ccccc1 (stereo not given) | nt | -11.2% | i | i | 11.2µM*
SMILES | Mito fusion act | aSyn rescue | FUS yeast rescue | Abeta rescue | TDP43 rescue
COCCNC(=O)C1CCN(S(=O)(=O)c2ccc3c(c2)CCCN3C(C)=O)CC1 | nt | nt | i | i | 6.8%
CCOc1ccc(C(=O)Nc2cccc(C)n2)cc1 | -2.6% | -12.8% | i | i | -6.9%
O=S(=O)(Nc1ccc(F)cc1F)c1ccc(Br)s1 | nt | nt | i | i | 20µM*
Cc1nc(C(=O)NNC(=O)c2ccc(Cl)cc2)cs1 | 6.5% | 2.0% | i | i | -2.2%
Cc1ccccc1CSCCNC(=O)COc1ccc(Cl)cc1 | 6.7% | 27.2% | i | i | 11.2µM*
Cc1cc(-c2cccc([N+](=O)[O-])c2)nc2ccccc12 | -3.3% | -2.3% | i | i | 11.2µM*
O=C(NCc1ccc2c(c1)OCO2)C12CN(Cc3ccccc3)CC1C(c1cccc([N+](=O)[O-])c1)=NO2 (stereo not given) | -7.7% | -4.0% | 28.2µM* | i | -13.2%
O=C(COC(=O)c1ccc(-c2ccc([N+](=O)[O-])cc2)o1)NC(=O)NC12CC3CC(CC(C3)C1)C2 | 10µM* | -1.6% | nt | ? | ?
Cc1cccc2sc(N(Cc3cccnc3)C(=O)c3cccs3)nc12 | nt | nt | i | i | 31.6µM*
Cc1cccc(NCc2nc3ccccc3n2Cc2ccccc2)c1 | 7.1% | 0.0% | i | ? | 15.8µM*
COc1ccc(Nc2ncnc3c2cnn3Cc2ccccc2)cc1OC | -1.2% | -7.7% | i | i | -22.2%
COc1ccc(NC(=O)CC2C(=O)N(c3ccc(OC)cc3)C(=O)N2C2CCCCC2)cc1 (stereo not given) | nt | nt | i | i | 15.0%
O=c1c(Cl)c(Cl)cnn1Cc1nnc(-c2ccccc2Br)o1 | -0.4% | 5.2% | i | i | 12.6µM*
CCCC(C)C(=O)NC1CCCCN(Cc2ccccc2C)C1=O (stereo not given) | nt | nt | i | nt | nt
COC(=O)c1cccc(Nc2nc(-c3cccnc3)nc3ccccc23)c1 | 9.5% | 6.4% | i | i | 10.3%
Cc1oc(-c2ccccc2F)nc1CS(=O)(=O)CC(=O)NC(C)CCc1ccccc1 (stereo not given) | 11.2µM* | 5.3% | i | i | -14.2%
CC(C)c1cnc2c(c1SCC(=O)Nc1cccc(F)c1)c(=O)n(C)c(=O)n2C | nt | nt | i | i | 35.5µM*
CCOc1ccc(C2=NC(c3ccncc3)=Nc3ccc(C)cc3N2)cc1OCC | nt | nt | i | i | 8.6%
O=C(NNC(=O)c1ccccc1F)c1ccc(-c2ccccc2Cl)o1 | nt | 0.3% | i | i | 22.4µM*
CCc1nnc(NC(=O)c2ccc(S(=O)(=O)N(CC(C)C)CC(C)C)cc2)o1 | 15.9% | 22.4µM* | i | i | ?
Cc1ccc2nc(-c3cccc(Br)c3)c(Cc3cccc(Cl)c3)n2c1 | nt | 1.0% | i | i | 35.5µM*
CC12CCC(=O)C=C1CCC1C2C(O)CC2(C)C(c3csc(N)n3)CCC12 (stereo not given) | nt | 2.0% | ? | i | -12.7%
Cc1ccc(C)c(-c2nnc(NC(=O)COc3ccccc3)o2)c1 | ? | 11.2µM* | i | i | 14.1µM*
CC(C)(C)OC(=O)NCCCCCc1nnc(SCc2ccccc2F)o1 | 3.6% | 6.3% | i | i | ?
Cc1nc2nc(SCc3ccccc3)nn2c(C)c1C | 9.7% | 10.2% | i | i | ?
Cc1ccc(N2CCN(C(=O)NCc3noc4ccc(C)cc34)CC2)c(C)c1 | nt | nt | ? | i | 20µM*
COc1cccc(N2CCN(C(=O)c3ccc(-c4ccccc4)cc3)CC2)c1 | 1.7% | 11.1% | ? | i | 12.6µM*

Bioassay records deposited in PubChem BioAssay by National Center for Advancing Translational Sciences (NCATS).
